{"source": "PubChem BioAssay AID2267", "about": "(National Center for Advancing Translational Sciences (NCATS), 2010)", "note": "This is one part of the list. Results filed as inconclusive are left out. Activity calls are given as the source filed them. Calls follow the shape of the dose curve; as a rule, active = well fitted inhibition curve with a large enough effect; inconclusive = small, poorly fitted or top-dose-only effect, or effect the other way; inactive = flat fitted curve, though single readings scatter.", "data": [{"target": "Pyruvate kinase PKM (Homo sapiens) (UniProt P14618)", "sequence (P14618 whole entry, looked up, canonical isoform)": "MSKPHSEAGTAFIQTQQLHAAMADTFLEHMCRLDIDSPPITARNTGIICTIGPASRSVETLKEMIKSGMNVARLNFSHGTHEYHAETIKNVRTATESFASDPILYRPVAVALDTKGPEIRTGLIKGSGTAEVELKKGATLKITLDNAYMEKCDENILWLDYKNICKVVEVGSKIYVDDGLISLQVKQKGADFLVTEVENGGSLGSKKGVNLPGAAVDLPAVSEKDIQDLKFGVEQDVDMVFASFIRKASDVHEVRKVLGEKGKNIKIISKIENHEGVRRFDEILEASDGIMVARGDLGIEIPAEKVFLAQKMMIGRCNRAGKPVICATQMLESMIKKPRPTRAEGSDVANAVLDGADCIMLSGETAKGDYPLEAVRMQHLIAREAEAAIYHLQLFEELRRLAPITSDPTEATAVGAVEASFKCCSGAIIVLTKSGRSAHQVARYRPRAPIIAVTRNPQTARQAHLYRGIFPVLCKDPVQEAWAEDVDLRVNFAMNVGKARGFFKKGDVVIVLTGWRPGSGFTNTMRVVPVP", "assay": "Secondary assay for Inhibitors of Human Pyruvate Kinase M2 isoform", "conditions": "purified hPK-M2, LDH-coupled NADH fluorescence kinetic", "from_the_text": "NIH Chemical Genomics Center [NCGC] Matthew G. Vander Heiden, M.D., Ph.D. [Harvard Medical School, 77 Avenue Louis Pasteur, Boston, MA 02115] MLPCN Grant: 1 R03 MH085679-01 NCGC Assay Overview: Human pyruvate kinase muscle 2 (hPK-M2)enzyme was supplied as a highly purified (>95% pure) preparation from Harvard Medical School and a secondary assay was used to evaluate compounds. This assay couples the formation of pyruvate from hPK-M2 using lactate dehydrogenase (LDH) and NADH. The depletion of NADH is followed in a fluorescent-based kinetic assay that follows the formation of pyruvate to lactate, as catalyzed LDH (described by Hannaert et al., 2002)1 Pyruvate kinase substrates, PEP and ADP, were present in the assay at 0.1 mM and 4 mM respectively. In this kinetic assay initial rates were determined by following the fluorescence of NADH depletion.\nNCGC Assay Protocol Summary: Three uL of substrate mix (final concentration, 50 mM Tris-Cl pH 8.0, 200 mM KCl, 15 mM MgCl2, 0.1 mM PEP, 4.0 mM ADP, and 0.2 mM NADH) was dispensed into black-solid 1536 well plates. 23 nL of compounds were delivered by a pin tool and 1 uL of enzyme mix (final concentrations, 10 nM hPK-M2 and 1 uM of LDH) was added. Plates were immediately placed in ViewLux (Perkin Elmer) and NADH fluorescence was determined at 30 second exposure intervals for between 3 and 6 minutes. Data were normalized to the basal signal.", "values": [{"molecule": "Cc1ccc(-c2nc3ccccn3c2Nc2ccc(F)cc2)o1", "Potency": "7.3 µM (active)"}]}]}
